Measurements as given in the supplement of paper PMC6555819.

How the values were obtained:
Test in all cases: PBM binding z-score (relative to random genomic background probes); higher = stronger binding; sequences stand for … in GC…GCGATTGACAGCGTAGAATGAAGG
[1] = test system: FXR:RXRa (NR concentration 270 nM, RXRa partner concentration 90 nM)
Method in brief: (§1)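 Binding z-scores were set against random background probes. The data came from custom Agilent 4×180K protein-binding microarrays carrying double-stranded probes with 34-nt variable regions, incubated 1 h with ligand-free nuclear receptor dimers. Partner-specific antibodies detected binding, and scanned fluorescence was regression-normalized.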

[2] = test system: LXRa:RXRa (NR concentration 270 nM, RXRa partner concentration 90 nM)
Method in brief: as §1

[3] = test system: LXRa homodimer (NR concentration 270 nM)
Method in brief: as §1

[4] = test system: LXRb:RXRa (NR concentration 270 nM, RXRa partner concentration 90 nM)
Method in brief: as §1

[5] = test system: LXRb homodimer (NR concentration 270 nM)
Method in brief: as §1

[6] = test system: PPARa:RXRa (NR concentration 270 nM, RXRa partner concentration 90 nM)
Method in brief: as §1

[7] = test system: PPARg:RXRa (NR concentration 180 nM, RXRa partner concentration 90 nM)
Method in brief: as §1

[8] = test system: PPARg:RXRa 270nM:90nM, anti-RXR (NR concentration 270 nM, RXRa partner concentration 90 nM)
Method in brief: as §1

[9] = test system: PPARg:RXRa 30nM:10nM, anti-RXR (NR concentration 30 nM, RXRa partner concentration 10 nM)
Method in brief: as §1

[10] = test system: PPARg:RXRa 90nM:30nM, anti-RXR (NR concentration 90 nM, RXRa partner concentration 30 nM)
Method in brief: as §1

[11] = test system: PPARg:RXRa DBDmut IVT, anti-RXR (DBD mutation: RXRa K156A/R161A, NR concentration 270 nM, RXRa partner concentration 90 nM)
Method in brief: as §1

[12] = test system: PPARg:RXRa IVT, anti-PPARg (NR concentration 270 nM, RXRa partner concentration 90 nM)
Method in brief: as §1

[13] = test system: PPARg DBDmut:RXRa IVT, anti-PPARg (DBD mutation: PPARg1 K132A/R137A, NR concentration 270 nM, RXRa partner concentration 90 nM)
Method in brief: as §1

[14] = test system: PPARg DBDmut IVT, anti-PPARg (DBD mutation: PPARg1 K132A/R137A, NR concentration 270 nM)
Method in brief: as §1

[15] = test system: PPARg homodimer (NR concentration 180 nM)
Method in brief: as §1

[16] = test system: PXR:RXRa (NR concentration 270 nM, RXRa partner concentration 90 nM)
Method in brief: as §1

[17] = test system: PXR homodimer (NR concentration 270 nM)
Method in brief: as §1

[18] = test system: RARa:RXR (NR concentration 270 nM, RXRa partner concentration 90 nM)
Method in brief: as §1

[19] = test system: RARa homodimer (NR concentration 270 nM)
Method in brief: as §1

[20] = test system: RARb:RXRa (NR concentration 270 nM, RXRa partner concentration 90 nM)
Method in brief: as §1

Sequence | PBM binding z-score [1] | PBM binding z-score [2] | PBM binding z-score [3] | PBM binding z-score [4] | PBM binding z-score [5] | PBM binding z-score [6] | PBM binding z-score [7] | PBM binding z-score [8] | PBM binding z-score [9] | PBM binding z-score [10] | PBM binding z-score [11] | PBM binding z-score [12] | PBM binding z-score [13] | PBM binding z-score [14] | PBM binding z-score [15] | PBM binding z-score [16] | PBM binding z-score [17] | PBM binding z-score [18] | PBM binding z-score [19] | PBM binding z-score [20]
CCTGCTGGGCCAAGGTCATTGATCAGTCAAAGCA | 3.6 | 3.06 | 0.626 | 2.99 | -0.84 | 3.64 | 1.23 | 2.56 | -0.0774 | 1.46 | 0.105 | 1.18 | -1.48 | -1.47 | 2.84 | 3.79 | 1.84 | 3.92 | -0.536 | 3.48
GGAGACAGGTGAAACGCAGGTAACTCAGGGTGGC | 0.0373 | 0.224 | -0.296 | -0.0924 | -0.712 | 1.03 | 0.617 | 0.0474 | -0.768 | -0.000912 | 0.957 | 0.901 | -1.26 | -0.98 | -0.102 | -0.298 | -0.332 | 0.137 | -0.68 | 0.904
CGAACTAGGTCAGATCAGGACAGTGAAGGATGAT | 2.96 | 0.93 | -0.182 | 0.466 | -0.387 | 3.07 | 5.57 | 4.64 | 1.82 | 3.82 | 7.59 | 7.23 | 0.934 | 0.164 | 1.18 | 1.83 | 0.129 | 1.19 | -0.0983 | 3.17
CGTCCAAGGTGAGCAGGTCAGTGAAAGCGACGTG | 0.495 | 0.118 | -0.619 | 0.202 | -1.28 | 1.73 | 0.537 | 1.08 | -0.475 | 0.388 | 1.99 | 2.14 | -0.318 | -0.865 | 0.43 | 0.116 | -0.516 | 0.783 | -0.389 | 2.67
AGAATGAGGTTATACGTAGATCACGGAAGAAAGT | 2.18 | 2.11 | 0.266 | 1.61 | -0.128 | 3.03 | 1.91 | 2.03 | 0.729 | 1.42 | 4.13 | 2.15 | 1.62 | 1.21 | 0.376 | 1.19 | 0.48 | 1.72 | 0.335 | 1.53
TAGCCTAGGTCATTCAGGTGCCAGTATAGAAAGC | 4.93 | 3.74 | 0.777 | 2.77 | 0.913 | 3.55 | 1.87 | 2.27 | 0.493 | 1.54 | 1.57 | 2.83 | 0.483 | -0.0925 | 1.13 | 2.17 | 0.327 | 2.34 | -0.175 | 3.6
TCTCGTTGGTCAAAGGTCACACACTCGAAATGCG | 6.33 | 5.68 | 4.45 | 5.88 | 2.23 | 6.57 | 9.51 | 8.55 | 7.87 | 9.27 | 2.72 | 5.29 | 0.705 | 2.09 | 5.26 | 5.86 | 2.2 | 7.31 | 3.39 | 5.27
ACTAGTTGGTCAGCCGAGGTCACACACAATTCGG | 3.43 | 3 | 2.4 | 3.32 | 0.882 | 3.85 | 2.34 | 2.6 | 0.926 | 2.06 | 1.8 | 3.12 | 0.481 | 1.14 | 3.29 | 5.43 | 2.13 | 5 | 1.82 | 3.58
CAAACTAGGTCAAGAGGGCAAAGTCCGCTTCCCG | 4.55 | 4 | 1.14 | 2.47 | 0.164 | 5.21 | 8.68 | 7.36 | 5.56 | 7.15 | 8.35 | 8.37 | 4.28 | 1.48 | 3.42 | 2.98 | 0.703 | 3.96 | 1.19 | 4.53
ATCTCTAGGTAAAAAGTTCAGTGAAAGAGAGGAC | 1.28 | 1.39 | 1.03 | 0.921 | 0.888 | 1.98 | 2.7 | 3.72 | 2.6 | 3.68 | 1.79 | 2.04 | 1.14 | 0.995 | 1.73 | 1.56 | 1.46 | 1.33 | 1.65 | 2.38
AGAGACAGGTGAGTGAAGGTAACTCAGCTGGACG | 0.542 | 0.207 | -0.174 | 0.279 | 0.443 | 0.437 | 0.497 | 0.226 | 0.0896 | 0.0651 | 0.422 | 0.599 | 0.635 | -0.659 | 0.101 | 0.0989 | 0.169 | 0.435 | -0.0726 | 0.876
ATCTCTAGGTAACAAGTTCAGTGCAAGAGAGGAC | 0.558 | 0.749 | 0.739 | 0.611 | 0.89 | 1.5 | 1.32 | 1.86 | 0.692 | 1.45 | 3.44 | 2.92 | 1.24 | 1.13 | 1.36 | 1.87 | 2.67 | 0.985 | 1.05 | 1.69
TGAATGAGGTTAACGATCAGGGAACGTGGCGTCG | 1.98 | 1.82 | -0.477 | 0.806 | -0.194 | 3.2 | 2.41 | 2.48 | 0.951 | 1.83 | 2.53 | 2.98 | 0.909 | 0.129 | 0.132 | 0.809 | -0.38 | 2.15 | -0.0277 | 2.01
CGTCCAAGGTCAACGGTCAGTGAAGAGATGACGG | 7.38 | 5.09 | 1.45 | 4.23 | 0.938 | 6.03 | 6.01 | 5.78 | 2.86 | 4.85 | 3.45 | 4.39 | 0.975 | 0.233 | 2.65 | 4.02 | 0.701 | 4.66 | 0.466 | 5.55
